Inconclusive results are not listed. A call without a number means that no potency is given here. Activity calls are given as the source filed them. Calls come from the whole dose curve; as a rule, active = well fitted inhibition curve with a large enough effect; inconclusive = small, poorly fitted or top-dose-only effect; inactive = no such curve, though single readings can be large or run the other way.

For the assay, the target named is Retinaldehyde dehydrogenase 3 (Homo sapiens) (UniProt P47895). As to the kind of experiment: qHTS for Inhibitors of the Aldehyde Dehydrogenase Family (ALDH1A3) Primary screen (AID 2061315). The conditions noted are these: ALDH inhibition qHTS; series mostly up to 56 µM.
For `C=CC(C)(CC/C=C(\C)C(=O)OC)OC1OC(COC(=O)CC(C)(O)CC(=O)O)C(O)C(O)C1O` (stereo not given), the Potency entry was “inactive”.

With `CC1=C2C(=O)O[C@@H](c3ccoc3)[C@]2(C)CCC1`, the Potency result is “inactive”.

Take `O=C(N/N=C/c1ccc(O)c(O)c1)c1cc2ccccc2cc1O`: the Potency entry is “inactive”.

`CC(C)[C@H]1CC[C@@]2(O)COC(=O)[C@H]2[C@@H]1/C=C(\CO)C(=O)O`: the Potency entry is “inactive”.

Turning to `O=C1C=CC(O)(/C=C/C(=O)OC[C@H]2O[C@@H](Oc3ccc(O)cc3)[C@H](O)[C@@H](O)[C@@H]2O)C=C1`, the Potency entry is “inactive”.

For `O=C(/C=C/c1ccc(O)cc1)OCC1OC(O)C(OC2OC(CO)C(O)C(O)C2O)C(O)C1O` (stereo not given), the Potency result was “inactive”.

Consider `COCCCNC(=O)c1ccc(Cn2c(=O)c3ccccc3n(Cc3ccc(C(C)C)cc3)c2=O)cc1`, for which the Potency entry was “inactive”.

Take `CC12CCC3c4ccc(OC5OC(C(=O)O)C(O)C(O)C5O)cc4CCC3C1CCC2O` (stereo not given): the Potency result is “inactive”.

On to `C=CC[C@]12C[C@@H](OC)C(=O)C(OC)=C1O[C@@H](c1cc(OC)c3c(c1)OCO3)[C@@H]2C`, for which the Potency result is “inactive”.

`OCC1OC(Oc2cc(O)c3c(c2)OC(c2ccc(O)cc2)C(O)C3)C(O)C1O` (stereo not given): the Potency result is “inactive”.

Turning to `CC1OC(OC2CCC3(C)C(CCC4(C)C3C=CC35OCC6(CCC(C)(C)CC63)CCC45C)C2(C)CO)C(OC2OC(CO)C(O)C(O)C2O)C(O)C1OC1OC(CO)C(O)C(O)C1O` (stereo not given), the Potency entry is “inactive”.

For the molecule `C[C@@H]1O[C@@H](O[C@H]2[C@H](O[C@H]3[C@H](O[C@H]4CC[C@@]5(C)C(CC[C@]6(C)C5CC=C5[C@@H]7CC(C)(C)CC[C@]7(C(=O)O[C@@H]7O[C@H](CO)[C@@H](O[C@@H]8O[C@@H](C)[C@H](O)[C@@H](O)[C@H]8O)[C@H](O)[C@H]7O)CC[C@]56C)C4(C)C)OC[C@H](O)[C@@H]3O)O[C@H](CO)[C@@H](O)[C@@H]2O)[C@H](O)[C@H](O)[C@H]1O` (stereo not given in full), the activity change, negative = inhibition is -3.58% [at 11.2 µM] (inactive).

Regarding `CC(C)CC(c1c(O)c(C=O)c(O)c(C=O)c1O)C1CCC(C)(O)C2CC(C(C)(C)O)CCC12C` (stereo not given), the Potency result was “inactive”.

`CC(C)(C)OC(=O)c1ncn2c1C(C)(C)Nc1ccccc1-2`: the Potency result is “inactive”.

On to `C=C1C2CCC3CC2(CC(O)C2(O)C1CC(OC1OC(CO)C(O)C(O)C1O)C2(C)C)CC3(C)O` (stereo not given), for which the Potency entry is “inactive”.

`C[C@@H]1C(=O)O[C@H](C)[C@H]1CC(=O)[C@](C)(O)[C@H]1CC[C@@]2(O)C3=CC(=O)[C@@H]4C[C@@H](O)[C@@H](O)C[C@]4(C)C3CC[C@]12C` (stereo not given in full): the Potency entry is “inactive”.

Take `C=CC(C)(C)O[C@@H]1O[C@H](CO[C@@H]2OC[C@](O)(CO)[C@H]2O)[C@@H](O)[C@H](O)[C@H]1O`: the Potency result was “inactive”.

Turning to `CCc1cc(CC[C@]2(C3CCCC3)CC(O)=C(Cc3nc4nc(C)cc(C)n4n3)C(=O)O2)cc(CC)n1`, the Potency result was “inactive”.

For `C[C@@H]1O[C@@H](O[C@@H]2CO[C@@H](O[C@H]3CC[C@@]4(C)C(CC[C@]5(C)C4CC=C4[C@@H]6CC(C)(C)CC[C@]6(C(=O)O[C@@H]6O[C@H](CO)[C@@H](O)[C@H](O)[C@H]6O)CC[C@]45C)[C@]3(C)CO)[C@H](O)[C@H]2O[C@@H]2O[C@H](CO)[C@@H](O)[C@H](O)[C@H]2O)[C@H](O)[C@H](O)[C@H]1O` (stereo not given in full), the Potency entry is “inactive”.

Regarding `Cc1ccc([C@@H]2CC=C(C(=O)O)[C@H](c3ccc(C(C)(C)C)cc3)N2S(=O)(=O)c2ccc(C)cc2)cc1`, the Potency result is “inactive”.

In the case of `C/C(=C\CC[C@H](CO)[C@@H]1CC[C@]2(C)C3=C(CC[C@@]12C)[C@@]1(C)CCC(=O)C(C)(C)C1CC3)C(=O)O` (stereo not given in full), the Potency entry was “inactive”.

For `CCC(C)C(=O)OC1CC(O)C23C4OCC5(C(O)CC2C1(C)C(O)O4)C3C(=O)CC1(C)C(c2ccoc2)CC2OC215` (stereo not given), the Potency entry was “inactive”.

As to `CCCCC1CCC(c2nc(-c3ccncc3)no2)CC1` (stereo not given), the Potency entry was “inactive”.

For the molecule `O=C(C1=CCN2c3c(cccc31)OC[C@H]2CN1CCOCC1)c1cccc2ccccc12`, the Potency result was “inactive”.

Consider `C=C1CO[C@@]2(O[C@H]3CC4C5CC=C6C[C@@H](O)C[C@@H](O[C@@H]7OC[C@H](O)[C@H](O[C@@H]8OC[C@@H](O)[C@H](O)[C@H]8O)[C@H]7O[C@@H]7O[C@@H](C)[C@H](OC(C)=O)[C@@H](OC(C)=O)[C@H]7OC(C)=O)[C@]6(C)C5CC[C@]4(C)[C@@H]3[C@@H]2C)[C@@H](O)[C@H]1OC1OC(C)C(O)C(O)C1O` (stereo not given in full), for which the activity change, negative = inhibition is -6.16% [at 11.2 µM] (inactive).

For the molecule `COc1cc2nc(=NC(=O)c3cccnc3)n3c(c2cc1OC)NCC3`, the Potency entry was “inactive”.

As to `CC(C)[C@@](O)(c1ccc2cc(OC(F)F)c(OC(F)F)cc2c1)c1cn[nH]n1`, the Potency result was “inactive”.

Take `C[C@H](/C=C/[C@@]1(O)[C@H](C)CC(=O)CC1(C)C)O[C@@H]1O[C@H](CO[C@@H]2OC[C@@H](O)[C@H](O)[C@H]2O)[C@@H](O)[C@H](O)[C@H]1O`: the Potency result is “inactive”.

`Cc1cccc(S(=O)(=O)N2CCC[C@@H]2CCN2CCC(C)CC2)c1`: the Potency entry was “inactive”.

Take `C[C@@H]1O[C@@H](O[C@@H]2[C@@H](O)[C@H](O[C@@H]3[C@@H](O)[C@@H](O)[C@H](O[C@H]4[C@H](OC(=O)[C@]56CCC(C)(C)C[C@H]5C5=CCC7[C@@]8(C)C[C@H](O)[C@H](O[C@@H]9O[C@H](C(=O)O)[C@@H](O)[C@H](O)[C@H]9O)[C@@](C)(CO)C8[C@H](O)C[C@@]7(C)[C@]5(C)CC6)OC[C@H](O)[C@@H]4O)O[C@H]3C)OC[C@H]2O)[C@H](O)[C@H](O)[C@H]1O` (stereo not given in full): the activity change, negative = inhibition is 15.6% [at 11.2 µM] (inactive).

As to `C[C@@H]1O[C@@H](O[C@H]2[C@H](OC(=O)[C@]34CCC(C)(C)C[C@H]3C3=CCC5[C@@]6(C)C[C@H](O)[C@H](O[C@@H]7O[C@H](CO)[C@@H](O[C@H]8OC[C@](O)(CO)[C@H]8O)[C@H](O)[C@H]7O)[C@@](C)(CO)C6[C@H](O)C[C@@]5(C)[C@]3(C)C[C@H]4O)OC[C@H](O)[C@@H]2O)[C@H](O)[C@H](O)[C@H]1O[C@@H]1OC[C@@H](O)[C@H](O[C@@H]2OC[C@](O)(CO)[C@H]2O)[C@H]1O` (stereo not given in full), the activity change, negative = inhibition is -7.49% [at 11.2 µM] (inactive).

Regarding `CCCCCCCOc1cc2c(cc1/C(C)=C/c1ccc(C(=O)O)cc1)C(C)(C)CCS2(=O)=O`, the Potency result was “inactive”.

Regarding `C[C@]12CC[C@@H]3c4ccc(O[C@@H]5O[C@H](C(=O)O)[C@@H](O)[C@H](O)[C@H]5O)cc4CC[C@H]3[C@@H]1CCC2=O`, the Potency entry was “inactive”.

As for `C/C(=C\CCC(C)C1=CCC2(C)OC3=C(CC12)C(=O)C(O)CC3)CO` (stereo not given), the Potency result is “inactive”.

As to `O=C(COc1cccc2c(=O)[nH]ccc12)c1ccccc1`, the Potency result was “inactive”.

Consider `CSCC1OC(n2cnc3c(=O)[nH]cnc32)C(O)C1O` (stereo not given), for which the Potency result was “inactive”.

On to `CC1=CC(=O)C2C(C)(C)CC(O)CC2(C)C1CO` (stereo not given), for which the Potency entry was “inactive”.

As for `CNC(=O)[C@H]1O[C@@H](n2cnc3c(NCc4ccc(N)c(I)c4)ncnc32)[C@H](O)[C@@H]1O`, the activity change, negative = inhibition was 4.83% [at 11.2 µM] (inactive).

For the molecule `CC#CCn1c(N2CCCC(N)C2)nc2c1c(=O)n(Cc1nc(C)c3ccccc3n1)c(=O)n2C` (stereo not given), the Potency entry was “inactive”.

For `N#Cc1cc(-c2ccnc(Nc3ccc(N4CCOCC4)cc3)n2)ccc1OC1CCOCC1`, the Potency entry was “inactive”.

Source of the values: PubChem BioAssay (NCATS).
